Experiments:
Assay in all cases: PBM binding z-score (relative to random genomic background probes); higher = stronger binding; sequences stand for … in GC…GCGATTGACAGCGTAGAATGAAGG
[1] = tested on: FXR:RXRa (NR concentration 270 nM, RXRa partner concentration 90 nM)
Method in brief: (§1)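 Antibodies against each partner of ligand-free nuclear receptor dimers (one per run) detected binding on custom Agilent 4×180K protein-binding microarrays after 1 h incubation. The double-stranded probes had 34-nt variable regions carrying direct-repeat seeds, single-nucleotide variants, half-site ablations and random human genomic background sequences. Binding z-scores, from regression-normalized fluorescence, use the random background probes as reference.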

[2] = tested on: LXRa:RXRa (NR concentration 270 nM, RXRa partner concentration 90 nM)
Method in brief: as §1

[3] = tested on: LXRa homodimer (NR concentration 270 nM)
Method in brief: as §1

[4] = tested on: LXRb:RXRa (NR concentration 270 nM, RXRa partner concentration 90 nM)
Method in brief: as §1

[5] = tested on: LXRb homodimer (NR concentration 270 nM)
Method in brief: as §1

[6] = tested on: PPARa:RXRa (NR concentration 270 nM, RXRa partner concentration 90 nM)
Method in brief: as §1

[7] = tested on: PPARg:RXRa (NR concentration 180 nM, RXRa partner concentration 90 nM)
Method in brief: as §1

[8] = tested on: PPARg:RXRa 270nM:90nM, anti-RXR (NR concentration 270 nM, RXRa partner concentration 90 nM)
Method in brief: as §1

[9] = tested on: PPARg:RXRa 30nM:10nM, anti-RXR (NR concentration 30 nM, RXRa partner concentration 10 nM)
Method in brief: as §1

[10] = tested on: PPARg:RXRa 90nM:30nM, anti-RXR (NR concentration 90 nM, RXRa partner concentration 30 nM)
Method in brief: as §1

[11] = tested on: PPARg:RXRa DBDmut IVT, anti-RXR (DBD mutation: RXRa K156A/R161A, NR concentration 270 nM, RXRa partner concentration 90 nM)
Method in brief: as §1

[12] = tested on: PPARg:RXRa IVT, anti-PPARg (NR concentration 270 nM, RXRa partner concentration 90 nM)
Method in brief: as §1

[13] = tested on: PPARg DBDmut:RXRa IVT, anti-PPARg (DBD mutation: PPARg1 K132A/R137A, NR concentration 270 nM, RXRa partner concentration 90 nM)
Method in brief: as §1

[14] = tested on: PPARg DBDmut IVT, anti-PPARg (DBD mutation: PPARg1 K132A/R137A, NR concentration 270 nM)
Method in brief: as §1

[15] = tested on: PPARg homodimer (NR concentration 180 nM)
Method in brief: as §1

[16] = tested on: PXR:RXRa (NR concentration 270 nM, RXRa partner concentration 90 nM)
Method in brief: as §1

[17] = tested on: PXR homodimer (NR concentration 270 nM)
Method in brief: as §1

[18] = tested on: RARa:RXR (NR concentration 270 nM, RXRa partner concentration 90 nM)
Method in brief: as §1

[19] = tested on: RARa homodimer (NR concentration 270 nM)
Method in brief: as §1

[20] = tested on: RARb:RXRa (NR concentration 270 nM, RXRa partner concentration 90 nM)
Method in brief: as §1

Row | Sequence | PBM binding z-score [1] | PBM binding z-score [2] | PBM binding z-score [3] | PBM binding z-score [4] | PBM binding z-score [5] | PBM binding z-score [6] | PBM binding z-score [7] | PBM binding z-score [8] | PBM binding z-score [9] | PBM binding z-score [10] | PBM binding z-score [11] | PBM binding z-score [12] | PBM binding z-score [13] | PBM binding z-score [14] | PBM binding z-score [15] | PBM binding z-score [16] | PBM binding z-score [17] | PBM binding z-score [18] | PBM binding z-score [19] | PBM binding z-score [20]
1 | AATACAGGGTCATCGTAGGCGAGAGTACGCACAG | 7.5 | 6.16 | 2.08 | 4.6 | 1.54 | 5.94 | 6.58 | 6.21 | 2.48 | 4.92 | 2.84 | 4.14 | 3.29 | 1.01 | 2.21 | 4.29 | 1.03 | 5.1 | 1.25 | 4.37
2 | ATCGAAAGGTCGAGGTGAGGATAGAGAAAGGGAA | 4.33 | 3.16 | 0.082 | 2.64 | 0.457 | 4.44 | 3.06 | 3.83 | 1.33 | 2.81 | 0.551 | 2.41 | 1.29 | 0.836 | 1.63 | 2.46 | 0.644 | 3.16 | 0.718 | 4.06
3 | GATACAGGCTCAGCTAGAGGCCAGAGTATGGAAA | -0.845 | -1.13 | -0.652 | -1.25 | -1.62 | -1.21 | 0.137 | -0.746 | -0.505 | -0.667 | -1.07 | -0.379 | -0.391 | -1.01 | -0.531 | -0.951 | -0.872 | -0.733 | -0.86 | -0.294
4 | CGAACTGGGTCATCCAGGACAGTGAATACATTGA | 3.3 | 1.9 | 0.0995 | 1.9 | -0.478 | 4.92 | 7.51 | 5.92 | 3.5 | 5.51 | 7.33 | 8.01 | 5.1 | 4.27 | 2.15 | 2.01 | 0.0976 | 3.11 | 0.785 | 3.21
5 | TCATATAGGTAATACAGGCGAAAGTCGGCATCTA | 0.743 | 0.759 | 0.19 | 0.501 | -0.147 | 1.06 | 0.851 | 2.29 | 4.01 | 3.08 | 3.6 | 2.22 | 1.28 | 0.916 | 0.655 | 0.46 | 0.00877 | 0.48 | 0.962 | 0.247
6 | ACAGACAGGTGGTGAAGGTAACTCAGGCTATCAT | -0.0169 | -0.306 | -0.324 | -0.0742 | -0.476 | -0.288 | 0.473 | -0.194 | -0.095 | -0.321 | -0.597 | 0.0629 | -0.371 | -0.55 | 0.0722 | -0.271 | 0.0248 | -0.15 | 0.517 | -0.142
7 | AATACAGGGTCACTATGCCAGAGTAGGTACGAAT | 5.56 | 4.68 | 1.16 | 3.79 | 1.06 | 5.44 | 6.37 | 4.87 | 2.05 | 3.73 | 3.26 | 4.74 | 1.77 | 1.8 | 1.62 | 2.9 | 0.523 | 3.67 | 1.11 | 4.01
8 | CGAACGAGAGCATGAGTTGATAGCAAATGCCGAT | -0.453 | -0.53 | -0.103 | -0.828 | -0.953 | -0.357 | 0.777 | 0.133 | -0.214 | -0.282 | -0.221 | -0.445 | 0.0684 | -0.174 | -0.221 | -0.273 | -0.148 | -0.442 | -0.33 | -0.53
9 | CTACCAAGGTGAACAAGGTCGTTAATTACTATTC | 1.3 | 1.23 | 0.268 | 1.86 | -0.284 | 2.61 | 1.07 | 1.5 | 0.266 | 1.15 | 2.2 | 2.78 | 0.73 | 0.27 | 1.17 | 2.76 | 1.14 | 2.57 | 0.262 | 2.11
10 | CGAACTAGGTCATTGACAGGACAGAGAATAGTAA | 4.59 | 3.18 | 0.538 | 1.92 | 0.12 | 4.71 | 7.41 | 6.39 | 3.83 | 6.06 | 8 | 8.14 | 4.58 | 3.51 | 2.33 | 1.5 | -0.262 | 2.19 | 0.528 | 3.65
11 | CGTCCAAGGTCAGAGAGGTCAGTGAGTGCCGAGT | 6.29 | 5.06 | 3.37 | 4.79 | 0.412 | 5.19 | 3.71 | 4.4 | 0.893 | 2.59 | 2.89 | 3.66 | -0.0729 | -0.219 | 3.93 | 6.23 | 12.6 | 5.43 | 2.9 | 5.37
12 | CGTACAAGGTCAATGCTAGGTCAGTGAAAGCATT | 7.34 | 6 | 2.7 | 4.55 | 1.54 | 5.5 | 5.12 | 5.6 | 2.08 | 4.22 | 4.05 | 4.92 | 0.909 | 0.378 | 5.84 | 5.07 | 2.03 | 6.46 | 2.18 | 5.33
13 | CCTTTCGGGTCAAGGTTATAGCACGGGTGGTACG | 5.72 | 3.85 | 0.197 | 3.11 | 0.545 | 5.06 | 4 | 5.1 | 1.91 | 4.2 | 1.96 | 3.48 | 0.691 | 0.648 | 2.93 | 3.67 | 0.171 | 4.51 | 0.494 | 4.3
14 | CCTAGTCGGTCAGGAGGTCACACACCGGATATGA | 3.96 | 4 | 2.81 | 3.49 | 0.605 | 4.55 | 4.89 | 5.09 | 3.26 | 4.26 | 2.85 | 4.85 | 0.312 | 0.324 | 4.25 | 4.34 | 1.2 | 5.23 | 2.27 | 4.25
15 | CAAACTAGGTCAAGCTCAAAGTCGGTTTGTGCCA | 4.15 | 2.87 | 0.38 | 1.86 | 0.134 | 4.98 | 7.79 | 7.36 | 4.77 | 7.27 | 8.39 | 8.97 | 4.04 | 1.47 | 1.52 | 1.38 | -0.401 | 2.52 | 0.322 | 4.33
16 | AGTCAAAGTTCACTAGGTACCGTAAGATTCAGCT | 4.67 | 5.23 | 3.18 | 3.05 | 0.945 | 4.23 | 5.85 | 6.01 | 2.8 | 5.22 | 1.61 | 3.48 | 1.07 | 0.221 | 2.63 | 4.09 | 3.98 | 2.9 | 1.09 | 4.74
17 | CCTATTAGTTGACCATAAGGGGAACCGAAGCTCG | 0.142 | 0.366 | 0.327 | 0.217 | 0.84 | 0.0558 | 0.299 | 0.112 | -0.0773 | 0.104 | 0.601 | 0.106 | 0.62 | 0.755 | 1.54 | 0.541 | 0.854 | 0.248 | 2.37 | 0.582
18 | CCTAGTTGGTTAAGGTCACACACGCTATAGGTAC | 4.71 | 4.56 | 2.6 | 4.3 | 1.42 | 4.33 | 2.68 | 3.2 | 1.24 | 2.39 | 1.64 | 2.5 | 1.48 | 1.66 | 3.91 | 4.46 | 4.13 | 4.85 | 2.51 | 4.24

From the supplement of paper PMC6555819
